Screening data (PubChem)
FMDV inh = antivirals against foot and mouth disease virus; FMDV antiviral cell-based qHTS; Potency, µM (highest dose often 57.9 µM), for the others: at the top dose activity change, negative = inhibition, hits mostly inhibitors; hit rate 1.2% among 410,000; calls by dose curve; tested in HEK293T cells; further: read-out not given here; nearly all actives have a fitted effect of over 45% in size
Sm TGR inh = inhibitors of Schistosoma mansoni thioredoxin glutathione reductase | hit rate 3% among 360,000 | purified TGR, DTNB reduction, TNB absorbance 405 nm | Potency, µM (top dose mostly 114 µM), without a hit: top-dose activity change, negative = inhibition, most hits filed as inhibitors | Q962Y6; further: nearly all actives have a fitted effect of over 60% in size
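Kinetic colorimetric format: TGR-catalysed, NADPH-driven DTNB reduction monitored via TNB absorbance. Enzyme dispensed at 20 nM; compound exposure 15 min at room temperature before reaction start.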
MARV entry inh = blocks Marburg virus binding to or entry into cells; Marburg virus pseudotyped entry inhibition, cell reporter; Potency, µM (series often up to 37.8 µM), inactives show top-dose activity change, negative = inhibition, most hits filed as inhibitors; hit rate 1.8% among 300,000; AID 540276; calls by dose curve; tested in HEK293 cells
HCV inhibitor = blocks hepatitis C virus; Huh7.5.1 HCVcc-Cre infection, luciferase reporter, 44 h; AID 651820; hit rate 3.4% among 340,000; Potency, µM (titrated, usually from 41.8 µM), without a hit: at the top dose activity change, negative = inhibition, hits mostly inhibitors
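A cell-based infection assay in which seeded cells (1,000 per well) receive test compound after 4 h, are inoculated with HCVcc-Cre at approximately 0.5 moi, and are incubated 44 h before luminescence detection.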
LASV entry inh = blocks Lassa virus binding to or entry into cells; hit rate 1.2% among 300,000; Potency, µM (doses to about 37.9 µM), without a hit: top-dose activity change, negative = inhibition, actives largely listed as inhibitors; Lassa virus pseudotype entry inhibition, cell reporter; calls by dose curve; tested in HEK293 cells; further: nearly all actives have a fitted effect of over 50% in size
RE007 growth inh = less growth of the S. pombe RE007 Vpr strain | S. pombe RE007 Vpr strain, BacTiter-Glo ATP luminescence, 24 h | AID 651644 | Potency, µM (series often up to 92.2 µM), without a hit: at the top dose activity change, negative = less growth, actives largely listed as inhibitors | hit rate 0.21% among 360,000; active means well fitted falling curve with a large enough effect; inconclusive means small, poorly fitted or top-dose-only effect; inactive means no such curve, though single readings can be large or run the other way; further: nearly all actives have a fitted effect of over 50% in size
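Fission yeast RE007 carrying one integrated HIV-1 vpr copy, seeded at OD 0.01 in PMG+AL medium with 23 nL pinned compound. Grown 24 h at 30 degrees; viability read by BacTiter-Glo luminescence after 5 min.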
The depositor's hits bear a star; u = inconclusive; x = not tested or not shown; ! = not confirmed by another sample; [ ] = remark or other dose. Hits are enriched below; roughly 7.2% of the tested compounds scored in any of these assays. Unless noted, the call rests on the fitted dose curve; in most records, active means well fitted curve in the direction sought with a large enough effect; inconclusive means small, poorly fitted or top-dose-only effect, or another doubt; inactive means no such curve, though single readings can be large; an effect the other way counts as inactive or inconclusive. On the % scale 0 is the no-effect control and ±100 the full control effect; potency means the concentration at half of the fitted maximal effect.

SMILES	FMDV inh	Sm TGR inh	MARV entry inh	HCV inhibitor	LASV entry inh	RE007 growth inh
CN1CCN(c2ccc(C=O)cc2)CC1	23%	-12%	0%[46.1 µM]	10%	3%	-1%
CN=c1scc(C)n1/N=C/c1ccc(O)cc1O	u	-12%	u	u	u	u
Cc1ccc(C(=O)Nc2ccccc2C(=O)O)cc1S(=O)(=O)N1CCCCCC1	-12%	-3%	x	x	u	x
Cn1cnc(S(=O)(=O)N2CCC(C(=O)N3CCN(c4ccccc4F)CC3)CC2)c1	-20%	4%	x	x	u	x
C/C(=N\Nc1ccc(C)c(Cl)c1)c1ccncc1	21%	-28%	u	-3%	u	-26%
CC(C)(C)NC(=O)C(c1ccncc1)N(C(=O)Cn1nnc(-c2ccc(F)cc2)n1)c1ccccc1F (configuration not stated)	-6%	11%	-23%[46.1 µM]	7%	17%	0%
Cc1cc(C)c(C)c(S(=O)(=O)Nc2ccc3cn[nH]c3c2)c1C	-10%	u	x	13µM*	x	15%
C[N+]1(C)CCO[C@@](O)(c2ccc(-c3ccc([C@]4(O)C[N+](C)(C)CCO4)cc3)cc2)C1	x	x	16%	x	x	x
CCCC(=O)N1CCCC(c2cc(C(=O)Nc3ccccc3)no2)C1 (configuration not stated)	20µM*	x	x	x	x	-24%
COc1ccc(-c2cc(=O)oc3c(C)c(OC(C)C(=O)Nc4ccc(CN5CCOCC5)cc4)ccc23)cc1 (configuration not stated)	1%	2%	x	13µM*	x	15%
Fc1ccc(C(c2nnnn2Cc2cccs2)N2CCN(C3CCCCC3)CC2)cc1 (configuration not stated)	-27%	-15%	22µM*!	u	-17%	2%
COc1ccccc1CCNC(=O)C(=O)NCC(c1ccco1)S(=O)(=O)c1cccs1 (configuration not stated)	0%	18µM*	x	x	0%[46.1 µM]	x
Cc1c(/C=N/NC(=O)c2cccnc2)c2ccccn2c1C(=O)c1ccc(F)cc1	x	-8%	3%	-1%	0%	x
Cc1cc(C)cc(NC(=O)c2cc(S(=O)(=O)N3CCC(C)CC3)cn2C)c1	-9%	-1%	x	x	7%[46.1 µM]	x
CC(C)C(OC(=O)c1cccs1)C(=O)NCc1ccco1 (configuration not stated)	-3%	35µM*	-14%	-1%	-3%	9%
CNS(=O)(=O)c1ccc(-c2ccc(C=C3C(=O)NC(=O)NC3=O)o2)cc1	7%	u	x	10%	x	3%
C#CC(CC)(CC)NC(=O)c1cc(S(=O)(=O)N2CCCCC2)ccc1N1CCOCC1	-3%	4%	21%	-8%	-4%	-20%
Fc1ccc(NC(=S)Nc2nccs2)cc1	55%	u	x	u	x	-9%
Cc1cn(C)c(CC(=O)Nc2cccc(Cl)c2C)c1C(=O)O	-6%	-20%	x	x	7%[46.1 µM]	x
COc1ccc2cc(/C=N/NC(=O)c3ccc(CN(c4cccc(Cl)c4Cl)S(C)(=O)=O)cc3)c(Cl)nc2c1	u	4%	0.56µM*	-16%	u	-21%
Cc1oc(-c2ccc(Cl)cc2)nc1CS(=O)CC(=O)NC1CC1 (configuration not stated)	-11%	16µM*	x	u	x	1%
CCOC(=O)NNc1ccccc1	-7%	-8%	u	14%	0%	232%
O=C(NC(=S)Nc1ccccc1N1CCCCC1)c1ccco1	22µM*	1%	0%	u	-10%	17%
COc1ccc(C(c2nnnn2Cc2cccs2)N2CCN(c3ccc(F)cc3)CC2)cc1OC (configuration not stated)	-11%	u	u	-20%	8.2µM*	6%
COc1cc(C2CC(=O)c3cnc(N4CCN(Cc5ccccc5)CC4)nc3C2)cc(OC)c1OC (configuration not stated)	16µM*	5%	u	u	23µM*	3%
SMILES	FMDV inh	Sm TGR inh	MARV entry inh	HCV inhibitor	LASV entry inh	RE007 growth inh
Cc1ccc2nc(NC(=O)CCCC(=O)O)sc2c1	7.9µM*	3%	x	8%	x	-3%
CCn1c(C)c(C(C)=O)c(N2CCN(C(c3ccccc3)c3ccccc3)CC2)nc1=S	32µM*	u	u	6.3µM*	u	5%
O=C1NCCOC(=O)[C@H](Cc2ccc(F)cc2)C/C=C\C[C@@H]1CC(=O)N(CCO)Cc1ccccc1	u	x	x	11µM*	x	-5%
COc1cccc(/C(O)=C2/C(=O)C(=O)N(Cc3ccco3)C2c2ccncc2)c1 (configuration not stated)	3%	28µM*	-1%[46.1 µM]	-7%	3%	-2%
CCCN(CCC)CCc1ccc(O)c(O)c1	-9%	x	1µM*!	x	24%	x
CN1CCc2c(sc3c2C(=O)NC(c2ccc(OC(=O)c4ccccc4)cc2)N3)C1 (configuration not stated)	31%	-10%	u	x	u	x
CSc1ccc2cc(CNCc3ccccc3F)c(N3CCCC(CO)C3)nc2c1 (configuration not stated)	8%	x	x	x	x	x
CCCNC(=O)N1[C@H]2CC[C@@H]1C(C(=O)OC)=C(c1ccc(-c3ccccc3)c(F)c1)C2	u	1%	x	7.9µM*	x	9%
N=C(N)SCc1ccc(O)c([N+](=O)[O-])c1	-27%	45µM*	x	-2%	x	-11%
Cc1cc(Cl)ccc1OCC(=O)N1CCOc2ccc(CN3C[C@@H](C)O[C@@H](C)C3)cc2C1	-20%	x	x	x	x	x
O=C(Nc1c(Cl)ccc2nsnc12)c1cccnc1	-2%	3%	-10%	-20%	-1%	-2%
N#Cc1c(Cl)nsc1NC(=O)c1ccccc1	-2%	1%	x	14µM*	x	u
CNCC[C@@H](Oc1ccccc1C)c1ccccc1	-18%	x	x	10%	x	-17%[18.4 µM]
CCC1=C(O)CC(O)=C(C2NNC(CCC(=O)O)C2C2NC3CCCCC3N2C)C1 (configuration not stated)	x	x	5%[46.1 µM]	x	x	x
CS/C(=C/[N+](=O)[O-])Nc1cccc2c1C(C)CC2(C)C (configuration not stated)	0%	13µM*	u	-7%	-16%	12%
Cc1ccccc1CCNC(=O)c1ccc(NC(=O)N2CC(C)Sc3ccccc32)cc1 (configuration not stated)	-23%	1%	28%[46.1 µM]	x	14%[46.1 µM]	x
O=S(=O)(Nc1ccc2cn[nH]c2c1)c1ccc(C(F)(F)F)cc1	8%	-3%	x	22%	x	3%
Cc1nc2ccc(C(=O)N3CCc4c(cnc(C)c4CNC(=O)/C=C/c4cccs4)C3)cc2nc1C	4%	x	x	x	x	x
O=[N+]([O-])c1ccc2nc(-c3ccncc3)[nH]c2c1	49%	-3%	x	4%	x	3%
O=C(NCCN1CCC(n2c(=O)[nH]c3ccccc32)CC1)c1ccc(C(F)(F)F)cc1C(F)(F)F	20µM*	x	x	x	x	3%
CCn1c(-c2cc(C3CC3)nc3ccccc23)n[nH]c1=S	-26%	45µM*	u	-6%	4%	x
COc1cc(/C=C2\SC(=S)NC2=O)ccc1OS(=O)(=O)c1ccccc1	x	-1%	-19%	7%	-1%	x
CC1(C)CC(=O)C(C=NCCN2CCN(C(=O)C34CC5CC(CC(C5)C3)C4)CC2)=C(O)C1	-20%	25µM*	u	9%	0%	4%
COCCN(CC1CCCN(C2Cc3ccccc3C2)C1)C(=O)CSC (configuration not stated)	2%	32µM*	x	2%	x	2%
